# In the supplement of paper PMC10515830:
# Where a name gives a salt, the structure may show the parent alone.
# Tests used:
# Conditions in all cases: 10 µM; exposure time 6 h
# [1] = system: Danio rerio larvae (5 dpf); assay: difference in excitability vs DMSO (percentage points); higher = more excitable than DMSO
# How it was run: (§1)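 Wild-type zebrafish larvae at 5 dpf were kept in 96-well plates and exposed for 6 h to 100 µL egg water holding library compound at a final concentration of 10 µM. From 3 h into exposure, the plates were held at 28.5 ℃ and photographed every 6 s through a 3-h programme of moving lines and 100 ms, 400Hz tones. Each behaviour was scored by Z-LaP Tracker, a DeepLabCut model, and averaged over 48 larvae per compound. Every value gives the compound mean minus the vehicle control mean, in percentage points.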
# [2] = system: Danio rerio larvae (5 dpf); assay: difference in startle response vs DMSO (percentage points); higher = stronger startle than DMSO
# How it was run: as §1
# [3] = system: Danio rerio larvae (5 dpf); assay: difference in activity during first hour vs DMSO (percentage points); higher = more activity than DMSO
# How it was run: as §1
# [4] = system: Danio rerio larvae (5 dpf); assay: difference in habituation to acoustic stimuli vs DMSO (percentage points); higher = more habituation than DMSO
# How it was run: as §1
# [5] = system: Danio rerio larvae (5 dpf); assay: difference in combined optomotor response to red, green and blue moving lines vs DMSO (percentage points); higher = stronger optomotor response than DMSO
# How it was run: as §1
SMILES,difference in excitability [1],difference in startle response [2],difference in activity during first hour [3],difference in habituation to acoustic stimuli [4],difference [5]
NC1=NCC2c3ccccc3Cc3ccccc3N12 (stereo not given) [Epinastine (hydrochloride)],13,-2.41,14.1,4.49,7.56
COc1ccc2[nH]c([S@@+]([O-])Cc3ncc(C)c(OC)c3C)nc2c1 [Esomeprazole Magnesium],8.33,7.11,4.64,-0.745,5.95
COC(=O)[C@@H]1CC2=CC(=O)CC[C@]2(C)[C@@]23O[C@@H]2C[C@@]2(C)[C@@H](CC[C@@]24CCC(=O)O4)[C@H]13 [Eplerenone],2.31,-5.25,4.97,4.87,4.83
CCCCc1oc2ccc(NS(C)(=O)=O)cc2c1C(=O)c1ccc(OCCCN(CCCC)CCCC)cc1 [Dronedarone (hydrochloride)],7.9,-9.8,11.1,-12.7,-11.9
CN(CCOc1ccc(CC2SC(=O)NC2=O)cc1)c1ccccn1 (stereo not given) [Rosiglitazone],6.79,-7.02,26.9,-12.6,-6.71
O=C(Nc1c(Cl)cncc1Cl)c1ccc(OC(F)F)c(OCC2CC2)c1 [Roflumilast],18.7,-2.74,-14.9,-8.84,-5.57
Nc1nc2c(ncn2COC(CO)CO)c(=O)[nH]1 [Ganciclovir],1.56,3.58,7.53,2.18,4.57
CC(=O)Oc1c(C)cc(OCC(O)CNC(C)C)c(C)c1C (stereo not given) [Metipranolol (hydrochloride)],1.28,4.21,-3.92,5.42,0.513
CO[C@H]1/C=C/O[C@@]2(C)Oc3c(C)c(O)c4c(O)c(c5c(nc6cc(C)ccn65)c4c3C2=O)NC(=O)/C(C)=C\C=C\[C@H](C)[C@H](O)[C@@H](C)[C@@H](O)[C@@H](C)[C@H](OC(C)=O)[C@@H]1C [Rifaximin],-5.63,-5.31,13.2,0.472,0.85
CNC(=O)c1cnn(-c2nc(N)c3ncn([C@@H]4O[C@H](CO)[C@@H](O)[C@H]4O)c3n2)c1 [Regadenoson],-3.36,0.153,6.41,-0.999,3.31
C[C@](N)(Cc1ccc(O)c(O)c1)C(=O)O [L-(-)-α-Methyldopa],2.76,-2.74,3.45,-1.83,6
Cc1ccccc1C(=O)Nc1ccc(C(=O)N2CCCC(O)c3cc(Cl)ccc32)c(C)c1 (stereo not given) [Tolvaptan],11,1.76,15.8,-0.912,5.47
O=c1ccc2ccc(OCCCCN3CCN(c4cccc5sccc45)CC3)cc2[nH]1 [Brexpiprazole],13.2,-1.39,25.4,-17.4,-9.77
CC(=O)Nc1ccc(O)cc1 [Acetaminophen],-1.23,-0.558,-0.87,-5.65,-2.34
C#C[C@]1(O)CC[C@H]2[C@@H]3CCC4=CC(=O)CC[C@@H]4[C@H]3CC[C@@]21CC [Levonorgestrel],2.02,-3.01,-12.7,-0.397,3.05
Nc1cc(N2CCCCC2)nc(N)[n+]1[O-] [Minoxidil],2.04,3.09,-1.78,-5.41,-0.063
CCCCC(=O)N(Cc1ccc(-c2ccccc2-c2nnn[nH]2)cc1)[C@H](C(=O)O)C(C)C [Valsartan],-0.389,4.11,2.08,-3.08,3.88
Cc1cc(/C=C/C#N)cc(C)c1Nc1ccnc(Nc2ccc(C#N)cc2)n1 [Rilpivirine],9.16,-10.5,-18.2,-9.2,-12.5
CC(=O)N1CCN(c2ccc(OCC3COC(Cn4ccnc4)(c4ccc(Cl)cc4Cl)O3)cc2)CC1 (stereo not given) [Ketoconazole],8,3.5,-5.85,-0.327,5.96
CNS(=O)(=O)Cc1ccc2[nH]cc(CCN(C)C)c2c1 [Sumatriptan (succinate)],7.61,3.38,-12.9,5.35,-4.54
Nc1ccc(S(=O)(=O)c2ccc(N)cc2)cc1 [Dapsone],4.16,3.11,2.88,2.23,1.86
CCc1ccc(CCOc2ccc(CC3SC(=O)NC3=O)cc2)nc1 (stereo not given) [Pioglitazone (hydrochloride)],12.4,-4.66,-15.3,6.03,3.69
C/C=C1\NC(=O)[C@H]2CSSCC/C=C/[C@H](CC(=O)N[C@H](C(C)C)C(=O)N2)OC(=O)[C@H](C(C)C)NC1=O [Romidepsin],2.86,-0.00342,21,0.496,8.55
OC[C@@H](O)[C@@H](O)[C@H](O)[C@H](O)CO [D-Mannitol],1.16,-0.914,5.26,3.53,4.85
CN(C)C(=O)C(CCN1CCC(O)(c2ccc(Cl)cc2)CC1)(c1ccccc1)c1ccccc1 [Loperamide (hydrochloride)],20.6,4.43,29.3,-9.2,-2.52
Clc1ccc(C(c2ccccc2Cl)C(Cl)Cl)cc1 (stereo not given) [Mitotane],5.19,-9.33,60.8,-11.8,-15.4
CCCCC[C@H](O)CC[C@@H]1[C@H]2Cc3cccc(OCC(=O)O)c3C[C@H]2C[C@H]1O [Treprostinil],-4.04,-1.85,4.94,-2.5,-6.11
CC1=C(C/C=C(\C)CCC[C@H](C)CCC[C@H](C)CCCC(C)C)C(=O)c2ccccc2C1=O [Vitamin K1],-4.97,1.27,12.1,-1.08,6.58
